# Test system: Plasmodium falciparum
# Assay: GSK_TCMDC: Inhibition of Plasmodium falciparum 3D7 in whole red blood cells, using parasite LDH activity as an index of growth. Test compounds present at 2uM
# Type: functional
row,SMILES,Inhibition
1,O=C(Nc1cccc(C(F)(F)F)c1)c1cccc2nc(C(F)(F)F)[nH]c12,100%
2,Cc1ccc(S(=O)(=O)NC2CCN(c3ccnc4cc(Cl)ccc34)C2)cc1.O=C(O)C(F)(F)F (stereo not drawn),99%
3,COc1cc(C(C)C)ccc1C1CCN(CCCCNC(=O)c2ccc(NC(=O)c3ccc(Cl)cc3)cc2)CC1.O=C(O)/C=C/C(=O)O,98%
4,CCOC(=O)c1cc(C(=O)OC)c2ccccn12,97%
5,CC(C)C[C@@H](NC(=O)NC1CCC(CCN2C3CCC2CC(OC(=O)C(CO)c2ccccc2)C3)CC1)C(O)(c1ccccc1)c1ccccc1 (stereo partly drawn),95%
6,COc1ccc(-n2nc(C)c3c2NC(=O)CC3c2ccccc2OCc2ccc(F)cc2)cc1 (stereo not drawn),93%
7,Nc1c2c(nc3ccc(Oc4ccc(Br)cc4Br)cc13)CCCC2,99%
8,C=CCn1c(=N)c(C(=O)NCc2ccc(F)cc2)cc2c(=O)n3cccc(C)c3nc21,92%
9,CN(C)CCOc1ccc2c(=O)cc(CCc3cccc(F)c3F)n(CC(=O)N(C)Cc3ccc(-c4ccc(C(F)(F)F)cc4)cc3)c2c1.O=C(O)C(O)C(O)C(=O)O,90%
10,O=C(Nc1ccc(-c2cccc(-c3nc4cc(F)ccc4[nH]3)c2)cc1)Nc1ccsc1,100%
11,NCC1CCCN1Cc1ccc(-c2ccc(-c3nc4cc(C(F)(F)F)ccc4[nH]3)s2)cc1.O=C(O)C(F)(F)F (stereo not drawn),100%
12,Cc1[nH]c2ccc(-c3ccccc3)cc2c(=O)c1Br,97%
13,Cc1cccc2nc(-c3cccc(-c4cccc(NC(=O)c5cncn5C)c4)c3)[nH]c12,100%

# From ChEMBL document CHEMBL1157539, “Thousands of chemical starting points for antimalarial lead identification” (Nature, 2010)
